Data reported in the supplement of paper PMC9337992.
± gives the standard deviation of the averaged measurements.

Legend:
Assay in all cases: cell proliferation (confluence) relative to DMSO control; higher = less growth inhibition
Conditions in all cases: 5 uM; 6 d
BT549 = test system: BT549
In short: (§1)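 Triple-negative breast cancer cell lines were seeded into 384-well plates at 500 cells per well. Once they had attached, each epigenetic chemical probe in DMSO was added at a final 5 μM for 6 d, with four replicate wells per compound on every plate. Images were taken on an IncuCyte ZOOM with a ×10 objective in phase-contrast and processed in Incucyte 2016 software. Confluence was expressed relative to wells given DMSO alone.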

CAL120 = test system: CAL120
In short: as §1

HCC1143 = test system: HCC1143
In short: as §1

HCC1395 = test system: HCC1395
In short: as §1

HCC153 = test system: HCC153
In short: as §1

HCC1806 = test system: HCC1806
In short: as §1

HCC38 = test system: HCC38
In short: as §1

HCC70 = test system: HCC70
In short: as §1

Hs578-T = test system: Hs578-T
In short: as §1

MB157 = test system: MB157
In short: as §1

SUM149-PT = test system: SUM149-PT
In short: as §1

SUM159-PT = test system: SUM159-PT
In short: as §1

O=C(O)CNC(=O)c1c(O)c2ccccc2n(Cc2ccccc2)c1=O
cell proliferation (BT549): 99.17 ± 0.41% | cell proliferation (CAL120): 88.7 ± 5.2% | cell proliferation (HCC1143): 97.3 ± 1.9% | cell proliferation (HCC1395): 99.51 ± 0.21% | cell proliferation (HCC153): 83.7 ± 4.2% | cell proliferation (HCC1806): 98.07 ± 0.77% | cell proliferation (HCC38): 98.2 ± 1.1% | cell proliferation (HCC70): 98.48 ± 0.74% | cell proliferation (Hs578-T): 95 ± 1.8% | cell proliferation (MB157): 95.4 ± 3.5% | cell proliferation (SUM149-PT): 88 ± 5% | cell proliferation (SUM159-PT): 99.986 ± 0.0083%

COc1cc(C(=O)N2CC[C@@H](O)[C@@H](N)C2)cc2nc(-c3cc4ccccc4n3CC3CC3)n(C)c12
cell proliferation (BT549): 97.5 ± 1.7% | cell proliferation (CAL120): 97.9 ± 2.2% | cell proliferation (HCC1143): 97.3 ± 1.2% | cell proliferation (HCC1395): 99.953 ± 0.017% | cell proliferation (HCC153): 59.2 ± 12% | cell proliferation (HCC1806): 79.3 ± 7.7% | cell proliferation (HCC38): 99.49 ± 0.46% | cell proliferation (HCC70): 88.1 ± 8% | cell proliferation (Hs578-T): 97.5 ± 1.4% | cell proliferation (MB157): 90.8 ± 11% | cell proliferation (SUM149-PT): 87.2 ± 9.1% | cell proliferation (SUM159-PT): 99.994 ± 0.0032%

c1ccc([C@@H]2C[C@H]2NC2CCNCC2)cc1
cell proliferation (BT549): 99.73 ± 0.11% | cell proliferation (CAL120): 90.8 ± 1.6% | cell proliferation (HCC1143): 97.61 ± 0.58% | cell proliferation (HCC1395): 99.99 ± 0.0084% | cell proliferation (HCC153): 86.3 ± 2.5% | cell proliferation (HCC1806): 99.68 ± 0.28% | cell proliferation (HCC38): 99.69 ± 0.18% | cell proliferation (HCC70): 90.9 ± 5.3% | cell proliferation (Hs578-T): 96.3 ± 1.6% | cell proliferation (MB157): 86.3 ± 7.8% | cell proliferation (SUM149-PT): 64.1 ± 20% | cell proliferation (SUM159-PT): 99.974 ± 0.029%
